PubChem BioAssay AID1347074 (Center for Chemical Genomics, University of Michigan, 2019)
Among all 47,000 compounds or so, about 2,800 (6%) were called active. Cut-off read from the data, not from the text of the source: active = z-score above about 3 (passing the limit was not always enough); inactive = the rest. Shown is part of a subset that was picked to be rich in actives.

Target: Endoribonuclease Dicer (Homo sapiens) (UniProt Q9UPY3)
Test: inhibitors of Dicer pre-microRNA processing, primary screen, biochemical, cat-ELCCA, chemiluminescence (AID 1347074);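 note: plate controls were vehicle for no effect and no enzyme for full effect; higher signal means more uncleaved substrate so more Dicer inhibition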
Settings: cat-ELCCA pre-miR-21 Dicer processing, at 25 µM, active compounds read high

Chain of Endoribonuclease Dicer (Homo sapiens) (Q9UPY3 whole entry, looked up): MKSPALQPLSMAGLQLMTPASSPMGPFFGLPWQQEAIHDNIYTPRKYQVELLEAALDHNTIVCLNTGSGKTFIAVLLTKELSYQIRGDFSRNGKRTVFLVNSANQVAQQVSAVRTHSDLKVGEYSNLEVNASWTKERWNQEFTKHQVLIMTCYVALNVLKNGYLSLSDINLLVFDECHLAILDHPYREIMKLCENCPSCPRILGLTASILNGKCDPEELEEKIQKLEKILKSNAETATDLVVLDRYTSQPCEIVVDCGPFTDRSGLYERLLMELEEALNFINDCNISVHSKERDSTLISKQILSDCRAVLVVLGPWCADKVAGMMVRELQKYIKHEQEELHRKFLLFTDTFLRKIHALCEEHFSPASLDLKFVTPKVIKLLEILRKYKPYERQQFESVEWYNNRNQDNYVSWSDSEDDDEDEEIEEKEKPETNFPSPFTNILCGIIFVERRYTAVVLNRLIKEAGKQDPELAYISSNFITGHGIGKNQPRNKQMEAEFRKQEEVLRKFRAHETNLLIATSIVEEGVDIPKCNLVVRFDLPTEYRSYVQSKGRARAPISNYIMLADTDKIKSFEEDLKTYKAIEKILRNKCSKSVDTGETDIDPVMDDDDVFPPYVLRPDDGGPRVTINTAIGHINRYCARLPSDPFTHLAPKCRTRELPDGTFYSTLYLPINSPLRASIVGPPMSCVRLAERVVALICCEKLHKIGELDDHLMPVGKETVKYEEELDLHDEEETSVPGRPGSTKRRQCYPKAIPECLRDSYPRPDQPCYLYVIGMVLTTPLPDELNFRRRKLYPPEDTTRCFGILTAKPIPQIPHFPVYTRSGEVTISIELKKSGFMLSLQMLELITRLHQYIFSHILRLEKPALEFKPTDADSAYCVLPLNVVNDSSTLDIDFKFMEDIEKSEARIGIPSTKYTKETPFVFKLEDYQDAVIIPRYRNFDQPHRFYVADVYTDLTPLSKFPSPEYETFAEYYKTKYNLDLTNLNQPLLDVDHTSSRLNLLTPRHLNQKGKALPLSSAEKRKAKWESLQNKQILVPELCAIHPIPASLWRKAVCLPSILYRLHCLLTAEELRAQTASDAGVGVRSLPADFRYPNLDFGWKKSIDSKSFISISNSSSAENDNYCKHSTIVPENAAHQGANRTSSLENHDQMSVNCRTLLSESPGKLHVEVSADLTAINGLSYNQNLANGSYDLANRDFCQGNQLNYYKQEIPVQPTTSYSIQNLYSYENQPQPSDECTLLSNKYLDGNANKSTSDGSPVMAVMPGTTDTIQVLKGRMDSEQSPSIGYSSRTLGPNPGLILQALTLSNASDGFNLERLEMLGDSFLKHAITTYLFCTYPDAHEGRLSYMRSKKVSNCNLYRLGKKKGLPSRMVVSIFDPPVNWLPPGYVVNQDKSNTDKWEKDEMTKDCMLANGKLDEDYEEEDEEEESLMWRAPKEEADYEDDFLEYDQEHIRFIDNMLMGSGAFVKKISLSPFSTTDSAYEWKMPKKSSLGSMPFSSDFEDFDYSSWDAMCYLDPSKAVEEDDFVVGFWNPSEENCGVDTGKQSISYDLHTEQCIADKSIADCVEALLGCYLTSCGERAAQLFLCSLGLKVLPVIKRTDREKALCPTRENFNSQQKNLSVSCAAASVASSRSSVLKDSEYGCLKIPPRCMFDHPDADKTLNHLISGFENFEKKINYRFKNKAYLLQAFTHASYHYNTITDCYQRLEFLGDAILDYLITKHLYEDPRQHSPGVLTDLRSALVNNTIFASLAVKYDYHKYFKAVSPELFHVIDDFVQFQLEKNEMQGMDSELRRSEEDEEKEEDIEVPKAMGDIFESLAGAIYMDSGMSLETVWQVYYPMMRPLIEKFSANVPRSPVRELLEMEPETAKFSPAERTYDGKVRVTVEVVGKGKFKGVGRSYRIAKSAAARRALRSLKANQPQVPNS

| SMILES | z-score |
| --- | --- |
| COC(=O)COc1c(C)cc(-c2nn(C)c(=O)c3ccccc23)cc1C | -1.18 (inactive) |
| CCCOC(=O)C1=C(C)Nc2nnnn2C1c1cc(Br)ccc1OC (stereo not given) | 3.54 (active) |
| Cc1oc2cc(Br)c(OC(=O)c3ccco3)cc2c1C(=O)OC(C)C | 1.65 (inactive) |
| Cc1ccc(S(=O)(=O)Nc2ccc(F)cc2NS(=O)(=O)c2ccc(C)cc2)cc1 | 15.1 (active) |
| NNC(=O)Cn1nnc(-c2cccc(Cl)c2Cl)n1 | 7.9 (inactive) |
| O=C1CC(c2ccc(F)cc2)Cc2nc3nc(C(F)(F)F)nn3cc21 (stereo not given) | -0.42 (inactive) |
| Cc1cc(C)c(C#N)c(Nc2cccc(Br)c2)n1 | 0.66 (inactive) |
| O=C(CN1C(=O)c2ccccc2S1(=O)=O)NC1CCCCC1 | 1.13 (inactive) |
| O=C1CCCC2=C1C(c1ccc([N+](=O)[O-])o1)Nc1ccc(C(=O)c3ccccc3)cc1N2 (stereo not given) | 4.19 (active) |
| O=C1OC2(CCCCC2)OC1c1ccccc1 (stereo not given) | 3.75 (active) |
| O=C(Oc1ccc2ccccc2c1)c1ccncc1 | 0.81 (inactive) |
| COc1ccc(Nc2nc3ccccc3nc2NS(=O)(=O)c2ccccc2)cc1OC | 1.78 (inactive) |
| CCOC(=O)c1c(C)[nH]c(=O)c([N+](=O)[O-])c1O | 0.2 (inactive) |
| CN(C)c1ccc(C2Nc3ccccc3NC3=C2C(=O)CC(c2ccc(Cl)cc2)C3)cc1 (stereo not given) | 1.16 (inactive) |
| O=C(OCCN1CCCCC1)C1COc2ccccc2O1 (stereo not given) | 3.41 (active) |
| Cc1cc(C)c(C(=O)NC(=O)Nc2c(Cl)cc(Cl)cc2Cl)c(C)c1 | 0.37 (inactive) |
| CCCCC1(C2CC(=O)N(c3ccccc3)C2=O)C(=O)N(c2ccccc2)N(c2ccccc2)C1=O (stereo not given) | 1.04 (inactive) |
| CC(C)N1CNc2nc3ccccc3n2C1 | 1.6 (inactive) |
| COc1ccc(Cc2nc3c4c5c(sc4ncn3n2)CCCC5)cc1OC | 0.1 (inactive) |
| COc1cccc(C2Oc3ccccc3C3CC(c4ccccc4O)=NN32)c1OC (stereo not given) | 6.13 (inactive) |
| CC(C)=NNS(=O)(=O)c1ccc(C)cc1 | -6.01 (inactive) |
| C=CCN(C(=O)c1ccccc1Cl)c1ccccc1C(=O)NCC(=O)OCC | -0.79 (inactive) |
| CCCCCCCCc1ccc(C(=O)O)cc1 | -0.9 (inactive) |
| Cc1ccc2nc(-c3cccnc3)[nH]c2c1 | -0.74 (inactive) |
| Cc1ccc2nsnc2c1S(=O)(=O)Nc1ccc(Br)cc1 | 5.39 (active) |

| SMILES | z-score |
| --- | --- |
| O=C(O)c1ccccc1/C=N/Nc1cc(Cl)ccc1Cl | 5.07 (active) |
| N#CC1=C(N)Oc2ccc3ccccc3c2C1c1ccc(F)cc1 (stereo not given) | -0.03 (inactive) |
| CC1(C)CC2(CC(C)(c3csc(Nc4ccccc4)n3)OC2=O)C(=O)O1 (stereo not given) | 1.11 (inactive) |
| COc1ccc(-c2noc(-c3ccc(Cl)cc3)n2)cc1OC1CCCC1 | -0.55 (inactive) |
| O=C(Nc1nc2ccsc2c(=O)s1)c1ccccc1 | -0.44 (inactive) |
| CCCc1ccc(C(=O)NNc2ccc(C)cc2C)cc1 | 4.39 (active) |
| O=S(=O)(c1ccc(Cl)cc1)N1CCN(c2cc(C(F)(F)F)nc3ccccc23)CC1 | -1.11 (inactive) |
| CC1=C(C(=O)OCC2CCCO2)C(c2cccs2)C2=C(CC(c3cccs3)CC2=O)N1 (stereo not given) | 1.27 (inactive) |
| CCCCc1c(COC)nc(-c2ccc(Cl)cc2)[nH]c1=O | 3.16 (active) |
| O=C1Nc2ccc(Br)cc2C1O (stereo not given) | -6.13 (inactive) |
| Cc1cc(-c2cccs2)c2c(N)c(C(=O)c3ccccc3)sc2n1 | 0.82 (inactive) |
| C=CCOc1cccc(C2c3c(oc4ccccc4c3=O)C(=O)N2c2ccc(C)cn2)c1 (stereo not given) | 0.54 (inactive) |
| N#Cc1ccsc1N1C(=O)c2ccccc2C1=O | 0.31 (inactive) |
| CC(=O)N1[C@@H](c2ccc(C)cc2)SC(C)(C)[C@@H]1C(=O)O | 4.5 (active) |
| Cc1cc(NC(=O)CCC2COc3ccccc3O2)no1 (stereo not given) | 0.67 (inactive) |
| c1ccc(-c2cc(-c3ccccc3)[nH]n2)cc1 | 0.74 (inactive) |
| O=C1/C(=C/c2cc(Br)cs2)Cc2ccccc21 | -0.91 (inactive) |
| CCCc1n(CC(O)COc2ccc(C)cc2)c2ccccc2[n+]1C (stereo not given) | -0.91 (inactive) |
| O=C1CC(c2ccccc2)Cc2nc(N3CCN(Cc4ccc5c(c4)OCO5)CC3)ncc21 (stereo not given) | -1.59 (inactive) |
| O=C(O)c1ccc(NS(=O)(=O)c2cccc3nsnc23)cc1 | 1.86 (inactive) |
| COc1ccc(OCC(O)CN2CCC(C)CC2)cc1 (stereo not given) | -0.23 (inactive) |
| O=C(O)CCc1nc2ccccc2[nH]c1=O | -2.59 (inactive) |
| O=[N+]([O-])c1ccc(CC(O)N2CCN(c3nc4ccc(Cl)cc4s3)CC2)cc1 (stereo not given) | -0.91 (inactive) |
| COc1ccccc1C(=O)CC1(O)C(=O)Nc2ccc(Cl)cc21 (stereo not given) | 6.27 (inactive) |
| CC1(C)CC(=O)C=C(Nc2cc(-c3ccc(Cl)cc3)[nH]n2)C1 | 2.1 (inactive) |
